# According to PubChem BioAssay (NCATS):
# Values without a mark were called inactive. Inconclusive results are not listed. Active and inactive are the calls of the source. Unless noted, the call rests on the fitted dose curve; in most records, active means well fitted curve in either direction with a large enough effect (not every such curve was filed as active); inconclusive means small, poorly fitted or top-dose-only effect, or another doubt; inactive means flat fitted curve, though single readings scatter.
# What was measured:
# [1] = molecular target: Lysosomal acid glucosylceramidase (Homo sapiens) (UniProt P04062); assay: Glucocerebrosidase-p2 (AID 348; in the data active means potency below about 10 µM; further: potency means the concentration at half of the fitted maximal effect); conditions: purified GBA, blue fluorogenic substrate, 40 min
# Sequence of Lysosomal acid glucosylceramidase (Homo sapiens) (P04062 whole entry, looked up): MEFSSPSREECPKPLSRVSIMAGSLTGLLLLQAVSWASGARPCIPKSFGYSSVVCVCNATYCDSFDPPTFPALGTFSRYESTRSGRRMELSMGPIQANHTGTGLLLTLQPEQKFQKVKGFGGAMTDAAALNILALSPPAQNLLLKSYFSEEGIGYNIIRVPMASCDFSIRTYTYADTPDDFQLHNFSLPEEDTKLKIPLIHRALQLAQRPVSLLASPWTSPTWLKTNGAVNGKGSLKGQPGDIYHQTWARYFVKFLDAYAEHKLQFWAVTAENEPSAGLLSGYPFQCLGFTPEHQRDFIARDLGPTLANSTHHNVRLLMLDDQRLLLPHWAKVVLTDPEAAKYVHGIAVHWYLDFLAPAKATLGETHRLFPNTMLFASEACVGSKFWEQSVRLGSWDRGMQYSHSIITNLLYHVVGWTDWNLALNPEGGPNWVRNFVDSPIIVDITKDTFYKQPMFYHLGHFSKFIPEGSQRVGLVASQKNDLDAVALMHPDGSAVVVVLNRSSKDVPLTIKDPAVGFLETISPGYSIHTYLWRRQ
# Summary of the method: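 Compounds titrated from 0.6 nM upwards against 0.2 nM enzyme in pH 5.9 citric acid/KH2PO4, taurocholate, tween-20; blue fluorogenic substrate 80 uM, 40 min room temperature, stopped and read Ex 365/Em 440 for AC50.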
# [2] = AP1 Signaling Pathway (AID 357); conditions: ME-180 AP-1-bla reporter, EGF-induced, beta-lactamase ratio, 5 h; at 7.69 µM (top of the series) unless noted; further: on the % scale 0 is the no-effect control and ±100 the full control effect
# Summary of the method: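 ME-180 cells with beta-lactamase reporter under AP-1 response element, stimulated with EC50 EGF; compounds tested in titration series, 5 h at 37 °C. CCF4 substrate added 2.5 h at room temperature; 460/530 nm emission ratio gave %activity and AC50.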
# [3] = NFAT Signaling Pathway (AID 444); conditions: Jurkat NFAT-bla M1, carbachol, beta-lactamase ratio, 5 h; at 7.69 µM (top of the series) unless noted;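 further: carbachol stimulus at about its EC50 of 1 µM final; on the % scale 0 is the no-effect control and ±100 the full control effect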
# Summary of the method: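 Jurkat cells with NFAT-driven β-lactamase reporter and co-expressed M1 receptor, stimulated with carbachol (final 1 uM, ~EC50), compound titration, 5 h at 37 °C. CCF4 loaded 1 h at RT; 460/530 nm ratio gave %activity and AC50.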
# [4] = Stat Signaling Pathway (AID 446); conditions: ME-180 (cervical carcinoma) SIE beta-lactamase reporter, IL-6 stimulated, 5 h; at 7.69 µM (top of the series) unless noted;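 further: ME-180 cervical cancer cells given 40 pM IL-6 alongside compound; SIE-controlled beta-lactamase reporter measured as 460/530 nm FRET emission ratio; on the % scale 0 is the no-effect control and ±100 the full control effect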
# Summary of the method: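 IL-6/STAT signaling read in ME-180 cells via an SIE beta-lactamase reporter. Stimulus was 40 pM IL-6 (its AC50) for 5 hrs, so both activation and inhibition register.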
# [5] = molecular target: Glucocorticoid receptor (Homo sapiens) (UniProt P04150); assay: GR-GFP Redistribution (AID 450;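 active means compounds whose dose series gives a full or clear partial fitted curve of increased nuclear translocation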; further: potency means the concentration at half of the fitted maximal effect); conditions: U2OS GR-GFP nuclear translocation, laser cytometry, 2 h
# Sequence of Glucocorticoid receptor (Homo sapiens) (P04150 whole entry, looked up, the tested form may be a part): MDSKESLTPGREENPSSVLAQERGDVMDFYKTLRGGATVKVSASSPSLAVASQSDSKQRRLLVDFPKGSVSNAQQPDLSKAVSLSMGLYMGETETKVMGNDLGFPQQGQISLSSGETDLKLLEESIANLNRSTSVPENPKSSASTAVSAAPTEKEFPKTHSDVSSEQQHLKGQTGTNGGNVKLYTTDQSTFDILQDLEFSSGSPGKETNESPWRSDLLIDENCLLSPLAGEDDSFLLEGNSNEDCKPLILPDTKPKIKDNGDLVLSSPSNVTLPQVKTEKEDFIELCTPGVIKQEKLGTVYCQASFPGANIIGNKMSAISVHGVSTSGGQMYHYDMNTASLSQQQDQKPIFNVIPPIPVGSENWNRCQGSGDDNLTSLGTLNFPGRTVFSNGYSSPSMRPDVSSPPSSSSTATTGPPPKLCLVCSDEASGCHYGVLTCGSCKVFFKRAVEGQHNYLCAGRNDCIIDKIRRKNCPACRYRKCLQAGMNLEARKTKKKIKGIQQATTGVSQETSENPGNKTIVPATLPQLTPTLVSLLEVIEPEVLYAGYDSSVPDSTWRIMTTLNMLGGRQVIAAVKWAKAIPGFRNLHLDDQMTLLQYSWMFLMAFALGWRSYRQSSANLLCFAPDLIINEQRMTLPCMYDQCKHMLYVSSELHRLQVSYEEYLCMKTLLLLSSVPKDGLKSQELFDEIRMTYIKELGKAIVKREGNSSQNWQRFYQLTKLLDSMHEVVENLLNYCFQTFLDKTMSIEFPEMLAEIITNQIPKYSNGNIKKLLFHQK
# [6] = molecular target: Glucocorticoid receptor (Homo sapiens) (UniProt P04150); assay: GR-EFC Redistribution (AID 451; calls by dose curve; further: potency means the concentration at half of the fitted maximal effect); conditions: CHO-K1 GR-EFC translocation, beta-gal luminescence, 2 h
# Summary of the method: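 CHO-K1 cells expressing nuclear EA and GR-ED fragments of b-gal; compounds titrated up to 46 uM final, 2 h at 37 C. GR nuclear translocation read as complemented b-gal luminescence after 1 h RT detection.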
# [7] = molecular target: Mitogen-activated protein kinase 10 (Mus musculus) (UniProt Q61831); assay: JNK3 AlphaScreen Assay (AID 530); conditions: JNK3 lysate, c-Jun phosphorylation; series mostly up to 11.4 µM;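 further: kinase came from lysate of stimulated human HepG2 cells; signal reports phosphorylation of biotinylated GST-cJun 1-79 at Ser73 with 10 µM ATP; on the % scale 0 is the no-effect control and ±100 the full control effect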
# Summary of the method: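 Pre-activated (IL-1β/TNFα) JNK3 in HepG2 lysates phosphorylates biotin-GST-cJun(1-79), 10 uM ATP; anti-phospho-cJun(Ser73) AlphaScreen read at room temperature, pH 7.6 Tris buffer. Compounds pre-incubated 15 min as titrations.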
# [8] = molecular target: 3',5'-cyclic-AMP phosphodiesterase 4B (Homo sapiens) (UniProt Q07343); assay: qHTS Assay for Inhibitors of PDE-IV (AID 607; active means well fitted activation curve with a large enough effect in the main read-out, with a control signal flat, not every such curve was filed as active; further: % of control where 0% means no effect); conditions: HEK293 ACTOne CNG channel cells, membrane potential fluorescence; series mostly up to 22.9 µM
# Sequence of 3',5'-cyclic-AMP phosphodiesterase 4B (Homo sapiens) (Q07343 whole entry, looked up): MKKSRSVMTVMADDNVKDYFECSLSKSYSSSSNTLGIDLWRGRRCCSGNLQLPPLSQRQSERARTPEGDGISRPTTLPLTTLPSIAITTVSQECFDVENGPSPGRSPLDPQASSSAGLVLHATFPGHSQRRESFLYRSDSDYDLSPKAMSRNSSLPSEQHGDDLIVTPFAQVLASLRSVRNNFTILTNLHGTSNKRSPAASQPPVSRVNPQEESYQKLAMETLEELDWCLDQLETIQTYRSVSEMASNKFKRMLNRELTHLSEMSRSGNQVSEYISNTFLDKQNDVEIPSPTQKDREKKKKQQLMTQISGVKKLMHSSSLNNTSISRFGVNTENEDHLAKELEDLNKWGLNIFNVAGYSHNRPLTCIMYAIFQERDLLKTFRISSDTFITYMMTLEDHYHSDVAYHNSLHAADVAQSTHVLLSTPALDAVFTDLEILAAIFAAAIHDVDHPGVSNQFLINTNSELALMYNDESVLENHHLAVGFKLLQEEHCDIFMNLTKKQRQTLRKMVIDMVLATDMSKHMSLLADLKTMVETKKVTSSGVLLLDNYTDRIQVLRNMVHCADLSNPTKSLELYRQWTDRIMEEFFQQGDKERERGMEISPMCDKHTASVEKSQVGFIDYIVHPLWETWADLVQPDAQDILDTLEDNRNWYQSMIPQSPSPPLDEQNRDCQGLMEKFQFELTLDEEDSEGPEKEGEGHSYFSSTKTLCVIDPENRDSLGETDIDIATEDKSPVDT
# Summary of the method: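 Live HEK293 cells with a modified cyclic nucleotide-gated (CNG) channel report intracellular cAMP via membrane-potential dye fluorescence (ex 535/em 590 nm). Endogenous PDE-IV was targeted. Compounds were tested at up to 22.9 uM final; RO 20-1724 100 uM served as control.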
Compound,Potency [1],"activity change, negative = inhibition [2]","activity change, negative = inhibition [3]","activity, negative = inhibition [4]",Potency [5],Potency [6],Potency [7],Potency [8]
CC1(C)CC(Nc2ccc(Nc3ccccc3)cc2)CC(C)(C)N1,> 11.4 µM,-24.4%,6.65%,-6.18%,> 46 µM,> 9.22 µM,inactive,inactive
O=S(=O)(c1ccc2ccccc2c1)N1CCN(S(=O)(=O)c2ccc3ccccc3c2)CC1,> 11.4 µM,-2.95%,-5.78%,0.106%,> 46 µM,> 9.22 µM,inactive,inactive
O=C1c2ccccc2[C@@H]([C@@H]2c3ccccc3C(=O)c3cc(Br)ccc32)c2ccc(Br)cc21,> 11.4 µM,-5.16%,-5.27%,8.23%,> 46 µM,> 9.22 µM,inactive,inactive
CC(=O)O[C@H]1CC[C@]2(C)C(=CC[C@H]3[C@H]4C[C@H]5O[C@]6(CC[C@H](C)CN6)[C@H](C)[C@@H]5[C@]4(C)CC[C@@H]32)C1,> 11.4 µM,13.4%,0.916%,3.85%,> 46 µM,> 9.22 µM,inactive,inactive
O=C1c2ccccc2C(=O)N1c1ccc(Cc2ccc(N3C(=O)c4ccccc4C3=O)cc2)cc1,> 11.4 µM,-0.978%,8.54%,-2.37%,> 46 µM,> 9.22 µM,inactive,inactive
CN(C)CCN1C(=O)CC[C@]2(C)C1=CC[C@@H]1[C@@H]2CC[C@]2(C)[C@H]1CC[C@]2(C)O,> 11.4 µM,3.79%,-6.05%,6.79%,> 46 µM,> 9.22 µM,inactive,inactive
CC(NC(=O)c1ccccc1)(C(=O)O)C(=O)O,> 11.4 µM,2.23%,-6.87%,14.4%,> 46 µM,> 9.22 µM,inactive,inactive
CC(C)[C@H](Nc1ncnc2nc[nH]c12)C(=O)O,> 11.4 µM,7.63%,-3.53%,-3.88%,> 46 µM,> 9.22 µM,inactive,inactive
NS(=O)(=O)c1ccc(NC(=O)Nc2cccc3ccccc23)cc1,> 11.4 µM,-4.66%,12.6%,-9.73%,> 46 µM,> 9.22 µM,inactive,inactive
O=C(O)CSc1ccccc1C(=O)O,> 11.4 µM,9.97%,-5.26%,-2.73%,> 46 µM,> 9.22 µM,inactive,inactive
Cc1ccc(S(=O)(=O)OC2CCN(C)CC2)cc1,> 11.4 µM,0.369%,2.31%,3.66%,> 46 µM,> 9.22 µM,inactive,inactive
Nc1nc(N)c(N=Nc2ccc(C(=O)O)c(O)c2)c(N)n1,> 11.4 µM,2.15%,15.4%,-2.93%,> 46 µM,> 9.22 µM,inactive,inactive
C[C@H](OP(=O)(O)O)[C@H](N)C(=O)O,> 11.4 µM,0.907%,13.7%,-1.55%,> 46 µM,> 9.22 µM,inactive,inactive
CCN(CC(=O)O)C(=O)c1cccnc1,> 11.4 µM,-4.46%,5.05%,-6.57%,> 46 µM,> 9.22 µM,inactive,inactive
O=C(O)C(=Cc1ccnc2ccccc12)C(=O)O,> 11.4 µM,-3.98%,24.2%,9.09%,> 46 µM,> 9.22 µM,inactive,inactive
CC[C@@H](c1ccc2cc(O)ccc2c1)C(C)(C)C(=O)O,> 11.4 µM,-1.38%,8.96%,6.79%,> 46 µM,> 9.22 µM,inactive,inactive
CC(=O)CSCc1ccccn1,> 11.4 µM,4.51%,-1.92%,-2.34%,> 46 µM,> 9.22 µM,inactive,inactive

Compound,Potency [1],"activity change, negative = inhibition [2]","activity change, negative = inhibition [3]","activity, negative = inhibition [4]",Potency [5],Potency [6],Potency [7],Potency [8]
NNC(=O)CS(=O)(=O)Nc1ncccn1,> 11.4 µM,-0.0437%,3.94%,-3.75%,> 46 µM,> 9.22 µM,inactive,inactive
Clc1ccc(CSc2ncnc3c2ncn3[C@@H]2CCCCO2)cc1,> 11.4 µM,-8.23%,12.9%,-14.7%,> 46 µM,> 9.22 µM,inactive,inactive
O=C(O)CSCc1cccc2ccccc12,> 11.4 µM,-0.864%,16.3%,2.65%,> 46 µM,> 9.22 µM,inactive,inactive
CC(C)=N[C@H](C(=O)O)C(C)(C)S,> 11.4 µM,10%,3.46%,6.64%,> 46 µM,> 9.22 µM,inactive,inactive
CC(=O)O[C@@H]1CC[C@]2(C)C(=C[C@@H]([C@@H]3C=C4C[C@@H](OC(C)=O)CC[C@]4(C)C4=C3[C@H]3C[C@@H]5O[C@@]6(CC[C@H](C)CO6)[C@@H](C)[C@@H]5[C@@]3(C)CC4)C3=C2CC[C@@]2(C)[C@H]4[C@@H](C)[C@]5(CC[C@H](C)CO5)O[C@@H]4C[C@H]32)C1,> 11.4 µM,7.21%,21%,-1.63%,> 46 µM,> 9.22 µM,inactive,inactive
OC[C@@H](O)[C@@H](O)[C@@H](O)[C@@H](O)c1nc2ccc(Cl)cc2[nH]1,> 11.4 µM,4.42%,10.1%,-0.802%,> 46 µM,> 9.22 µM,inactive,inactive
Nc1nc(-c2ccccc2)c(CC(=O)O)s1,> 11.4 µM,0.597%,18.8%,0.225%,> 46 µM,> 9.22 µM,inactive,inactive
CNC/C(Cl)=N/S(=O)(=O)c1ccc(C)cc1,> 11.4 µM,-4.53%,8.45%,2.28%,> 46 µM,> 9.22 µM,inactive,inactive
CN(CCC(=O)O)S(=O)(=O)c1ccccc1,> 11.4 µM,-0.615%,15.6%,11.1%,> 46 µM,> 9.22 µM,inactive,inactive
Ic1ccc2c(c1)N(c1ccccc1)c1cc(Nc3ccc4nc5ccc(I)cc5[n+](-c5ccccc5)c4c3)ccc1N2,7.99 µM (active),-4%,-3.73%,-4.86%,> 46 µM,> 9.22 µM,inactive,inactive
N[C@@H](CCCCO)C(=O)O,> 11.4 µM,4.11%,-3.02%,-3.96%,> 46 µM,> 9.22 µM,inactive,inactive
Cc1c(-c2nc(N)nc(C3CC3)c2C)nc(N)nc1C1CC1,> 11.4 µM,2.87%,4.67%,5.17%,> 46 µM,> 9.22 µM,inactive,inactive
O=C(O)C(=O)/C=C(\O)c1ccc(Br)cc1,> 11.4 µM,-0.263%,12.1%,11.6%,> 46 µM,> 9.22 µM,inactive,inactive
Cn1c(=S)c2[nH]c(SCCN3C(=O)c4ccccc4C3=O)nc2n(C)c1=O,> 11.4 µM,0.578%,-4.22%,2.07%,> 46 µM,> 9.22 µM,inactive,inactive
CC(=O)c1ccc(O)c(CN(C2CCCCC2)C2CCCCC2)c1O,> 11.4 µM,-2.68%,16%,-1.55%,> 46 µM,> 9.22 µM,inactive,inactive
NNS(=O)(=O)c1cc(C(=O)O)cc(C(=O)O)c1,> 11.4 µM,4.57%,14.9%,3.48%,> 46 µM,> 9.22 µM,inactive,inactive
CC(=O)Nc1cc(CN2CCCCC2)c(O)c2ncccc12,> 11.4 µM,4.21%,-27.8%,6.71%,> 46 µM,> 9.22 µM,inactive,inactive
